Compound activity deposited in PubChem by National Center for Advancing Translational Sciences (NCATS).
Rows were chosen to be rich in hits. Some 21% of all compounds tested hit in one or more screens of this group.
Giardia FBPA inh = blocks Giardia fructose-bisphosphate aldolase activity. Potency, µM (highest dose often 59.6 µM), hits mostly inhibitors. AID 2451. purified Giardia FBPA. 0.71% of 290,000 active; further: nearly all actives have a fitted effect of over 55% in size
Target sequence (A8B2U2 whole entry, looked up): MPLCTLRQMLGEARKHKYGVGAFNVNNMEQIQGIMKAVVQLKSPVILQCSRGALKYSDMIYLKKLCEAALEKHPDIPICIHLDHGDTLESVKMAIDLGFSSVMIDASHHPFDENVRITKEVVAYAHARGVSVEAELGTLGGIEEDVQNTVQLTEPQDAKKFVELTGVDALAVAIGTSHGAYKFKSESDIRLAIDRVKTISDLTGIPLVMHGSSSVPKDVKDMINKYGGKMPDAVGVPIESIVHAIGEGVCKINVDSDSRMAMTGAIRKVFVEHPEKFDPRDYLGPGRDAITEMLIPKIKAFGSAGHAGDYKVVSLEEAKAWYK
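40 nM FBPA preincubated 10 min at RT with compound (up to 57.5 uM final), then substrate plus GAPDH/TPI/NAD/arsenate coupling and diaphorase/resazurin added. Fluorescence read after 20 min at RT, 525/598 nm.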
Pf growth 96h = inhibits malaria parasite growth, 96 h. P. falciparum luciferase reporter growth, 96 h. Potency, µM (highest dose often 28.7 µM), actives largely listed as inhibitors. 6.9% of 320,000 active. AID 504834
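Delayed-death screen, second-generation endpoint: infected erythrocytes, 2% hematocrit, 0.05% parasitemia final; 96 hours at 37 C, 5% CO2; luciferase detection reagent; luminescence decrease equals reduced growth.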
Shiga toxin inh = inhibitors of Shiga toxin in Vero cells; 9.2% of 290,000 active; Vero cells, Shiga toxin protein synthesis inhibition reporter; inhibition, % at 38.7 µM; in the data active means inhibition mostly above about 28%, no sharp cut-off; inactive means mostly below about 43%
Pf growth 48h = P. falciparum growth inhibition at 48 hours (one generation) | P. falciparum luciferase growth in erythrocytes, 48 h | Potency, µM (top dose mostly 28.7 µM), hits mostly inhibitors | 5.9% of 310,000 active | AID 504832
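A one-generation exposure of luciferase-tagged malaria parasites in RPMI 1640/Albumax erythrocyte culture, 37 C and 5% CO2. Inhibition is inferred from decreased luminescence after adding detection reagent.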
NS1 inh = blocks influenza NS1 protein function | AID 2326 | 0.4% of 270,000 active | Potency, µM (titrated, usually from 46.1 µM); calls by dose curve; further: actives are rising curves; nearly all actives have a fitted effect of over 50% in size
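OD600 was taken as the measure of yeast growth restored by compound in an NS1-expressing S. cerevisiae strain. Cells had been washed out of glucose medium and diluted 1:100 into galactose -URA medium, pH 6.0.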
CHX counter = counter-screen for Shiga toxin inhibitors: cycloheximide protein synthesis inhibition | cell reporter, cycloheximide protein synthesis inhibition counterscreen | max response, % | 12% of 300,000 active; in the data active means max response mostly above about 13%, no sharp cut-off; inactive means mostly below about 14%; further: read at 38.3 µM for the half of the compounds with a filed dose
Each line names hits and unclear results; the compound was inactive in the other large screens. Unless noted, the call rests on the fitted dose curve; in most records, active means well fitted curve in the direction sought with a large enough effect; inconclusive means small, poorly fitted or top-dose-only effect, or another doubt; inactive means no such curve, though single readings can be large; an effect the other way counts as inactive or inconclusive.

N#Cc1nc(-c2ccc(OCc3ccccc3)cc2)oc1NCc1ccco1	none
O=C(Nc1ccccc1)Nc1ccccc1C(=O)NCCCN1CCOCC1	Pf growth 48h inconclusive
O=c1c[n+](CC[n+]2cc(=O)o[nH]2)[nH]o1	none (no result: Giardia FBPA inh, Pf growth 96h, Shiga toxin inh, Pf growth 48h, CHX counter)
Cc1cc(-n2c(C)cc(C(=O)COc3ccc(F)c(F)c3)c2C)no1	none (no result: Giardia FBPA inh, Shiga toxin inh, NS1 inh, CHX counter)
O=C(Nc1ccc2c(c1)OCCO2)c1cccnc1	Pf growth 96h inconclusive, Shiga toxin inh 59, CHX counter 25
CCCCn1c(Nc2ccccc2)nc2ccccc21	Pf growth 96h inconclusive (no result: Pf growth 48h)
Cc1ccc2[nH]c3nc(SCCN4CCOCC4)nnc3c2c1	Shiga toxin inh 86, CHX counter 28
Cc1sc2ncnc(OCC(=O)N3CC(=O)Nc4ccccc43)c2c1C	none (no result: NS1 inh)
CCOC(=O)C1(CCCc2ccccc2)CCN(Cc2nccn2CC)CC1	Pf growth 96h inconclusive, Pf growth 48h 10µM
CC(C)OCCCNC(=O)Nc1cccc2ccccc12	none
Fc1ccccc1C1c2cccn2CCN1C(=S)Nc1ccc(Br)cc1 (stereo unspecified)	none
Fc1ccc(NCc2cn3ccccc3n2)cc1	Giardia FBPA inh inconclusive, Shiga toxin inh 77, CHX counter 53
Cc1ccc(NC(=O)c2cc3cccc([N+](=O)[O-])c3[nH]2)cc1	Shiga toxin inh 84, CHX counter 46
O=C(c1ccco1)N1CCN(C(=O)N2c3ccccc3Sc3ccccc32)CC1	Pf growth 96h inconclusive, Pf growth 48h 11.7µM
CNc1oc(-c2ccc(OCc3ccccc3)cc2)nc1C#N	CHX counter 24 (no result: Pf growth 96h)
COc1ccc(OC)c(CC(NC(C)=O)C(=O)NC2CCN(c3cc(C)nc4ncnn34)CC2)c1 (stereo unspecified)	none
Cc1cccc(-c2nc3ccccc3c(=O)n2-n2cccc2)c1	none
CC(C)(C)NC(=O)CCc1nnc(Cc2c[nH]c3ccccc23)o1	Pf growth 96h inconclusive, CHX counter 12
CCOC(=O)c1oc2ccccc2c1CSc1nnnn1-c1ccc(OC)cc1	Pf growth 96h 12µM
COc1ccc2cc(CCNC(=O)c3ccc(S(=O)(=O)N4CCOCC4)cc3)c(=O)[nH]c2c1	Pf growth 96h inconclusive, Pf growth 48h 10µM
O=c1oc2cc(O)ccc2cc1-c1ccc2c(c1)OCCO2	none (no result: Pf growth 96h, Shiga toxin inh, Pf growth 48h, NS1 inh, CHX counter)
O=C(c1ccc([N+](=O)[O-])s1)N1CCN(c2cccc(Cl)c2)CC1	Pf growth 96h 12µM, Pf growth 48h inconclusive
Cc1ccc(CC(=O)O/N=C(\N)c2cccc([N+](=O)[O-])c2)cc1	Pf growth 96h 15µM, CHX counter 15
Cc1ccc(OCc2nc(-c3ccccn3)no2)cc1	CHX counter 29 (no result: Pf growth 48h)
CSc1nnc(Cn2c(=O)sc3ccccc32)n1CCc1ccccc1	Pf growth 96h 13µM (no result: Pf growth 48h)
NS(=O)(=O)c1ccc(NC(=O)CN2CCN(S(=O)(=O)c3cccs3)CC2)cc1	none (no result: Giardia FBPA inh, Shiga toxin inh, NS1 inh, CHX counter)
CCN(CC)CCn1c2ccccc2c2nc3ccccc3nc21	Shiga toxin inh 53, CHX counter 44
Cc1nc2ccccc2c(=O)n1NC(=O)c1ccco1	none
COc1ccc(-c2cc(C(=O)N/N=C(\C)c3ccco3)c3ccccc3n2)c(OC)c1	Pf growth 96h 13.1µM, Pf growth 48h 9.28µM
COc1ccc(C)cc1NC(=O)C(Sc1nnc(-c2ccncc2)n1-c1ccc(Cl)cc1)c1ccccc1 (stereo unspecified)	Pf growth 96h 10µM, Pf growth 48h inconclusive, NS1 inh inconclusive
NNC(=S)Nc1ccccc1Cl	Giardia FBPA inh inconclusive, Pf growth 96h inconclusive, Shiga toxin inh 86, CHX counter 43
CCOC(=O)c1ccc(N=C2NC(=O)CS2)cc1	none
Cc1cc(Cl)ccc1OC(C)C(=O)Nc1ccccc1N1CCOCC1 (stereo unspecified)	Pf growth 48h 7.4µM (no result: Pf growth 96h)
O=c1cc(-c2ccc(O)cc2)oc2c([C@H]3O[C@@H](CO)[C@@H](O)[C@@H](O)[C@@H]3O)c(O)cc(O)c12	none (no result: Pf growth 96h, Shiga toxin inh, Pf growth 48h, NS1 inh, CHX counter)
C=C1CCC(C2CC(=O)OC2=O)C(=O)CCC2C1CC2(C)C (stereo unspecified)	none (no result: Pf growth 96h, Shiga toxin inh, Pf growth 48h, NS1 inh, CHX counter)
COC(=O)c1sc(-c2ccccc2)cc1NC(C)=O	none (no result: NS1 inh)
Cc1cc(C(C)(C)C)oc1C(=O)N(CC(=O)NC1CCCC1)Cc1ccccc1Cl	Pf growth 96h 9.3µM, Pf growth 48h inconclusive
O=C(NCCNC(=O)c1cc(OCC(F)(F)F)ccc1OCC(F)(F)F)Nc1ccc(Cl)cc1	CHX counter 28
CSc1nnc(NC(=O)c2nc(S(=O)(=O)Cc3ccccc3)ncc2Cl)s1	Shiga toxin inh 68.0, CHX counter 53.8 (no result: Giardia FBPA inh)
c1ccc(CNc2cnccn2)cc1	none
Cc1ccc(NC(=O)C(C)OC(=O)c2ccc(NS(=O)(=O)c3ccc(F)c(F)c3)cc2)cc1 (stereo unspecified)	Pf growth 96h inconclusive
CC1=CC(c2ccccc2)=Nc2ccc(C)cc2N1	Shiga toxin inh 43, CHX counter 57
CCOc1ccc2nc(N(CCCN(C)C)C(=O)c3ccc4c(c3)CCCC4)sc2c1	Pf growth 96h 5.86µM, Pf growth 48h inconclusive (no result: Giardia FBPA inh)
Cc1cnc(CNC(=O)CC2C(=O)NCCN2Cc2cccc(F)c2F)cn1 (stereo unspecified)	Pf growth 96h inconclusive
CC1(c2ccccc2)NC(=O)N(CC(=O)Nc2ccccc2N2CCCC2)C1=O (stereo unspecified)	Pf growth 48h inconclusive (no result: Giardia FBPA inh, Shiga toxin inh, NS1 inh, CHX counter)
Cc1cc2oc(C(=O)N3CCN(CCc4ccccn4)CC3)c(C)c2cc1C	none (no result: Giardia FBPA inh)
O=C(COc1ccccc1)NCC(=O)N/N=C/c1ccc(O)cc1O	Pf growth 96h inconclusive, Pf growth 48h inconclusive
O=C(CNc1cc(S(=O)(=O)N2CCCC2)ccc1OCC(F)(F)F)Nc1cccc(C(F)(F)F)c1	Pf growth 96h 13µM, Pf growth 48h inconclusive, NS1 inh inconclusive
COC(=O)CSc1nnc(-c2ccc(OC)c(OC)c2)o1	none
CC(C)c1ccc(C(=O)CC2(O)C(=O)N(CN3CCOCC3)c3ccccc32)cc1 (stereo unspecified)	Pf growth 96h 12µM, Shiga toxin inh 64, CHX counter 39
O=C(NC(=S)Nc1ccc2oc(=O)ccc2c1)c1ccco1	Shiga toxin inh 53, CHX counter 19
CC(=O)c1ccc(Nc2nc(C)cc(C)n2)cc1	Pf growth 96h inconclusive, CHX counter 28
Cn1ccnc1SCCNC(=O)CCc1nnc(CCCCc2ccccc2)o1	Pf growth 96h inconclusive, Shiga toxin inh 22.8
